# Results: the supplement of paper PMC8975748
# Counter-ions that a name gives are not always drawn.
# Test system: Saccharomyces cerevisiae BY4741 SeMeCo community
# Assay: z-score of subpopulation abundance vs DMSO median, subpopulation auxotrophic for H; higher = larger share of this subpopulation than in DMSO controls
# Conditions: 10 µM; 24 h; SM minimal medium; subpopulation (auxotrophy): H
# Procedure: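 Fluorescent four-plasmid SeMeCo (self-establishing metabolically cooperating S. cerevisiae BY4741 community; plasmids pH-mRuby2, pL-mWasabi, pU-eCFP, pM-TagRFP657) was grown 24 h in minimal SM medium with each Selleck FDA-approved drug at 10 µM in 384-well plates. Cells were fixed and imaged by high-content confocal microscopy. For each auxotrophic subpopulation (and the prototroph), a z-score gives the deviation from the DMSO vehicle-control population median.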
row,Compound,z-score of subpopulation abundance
1,CC(=O)O[C@H]1C[C@@H]2CC[C@@H]3[C@H](CC[C@@]4(C)[C@H]3C[C@H]([N+]3(C)CCCCC3)[C@@H]4OC(C)=O)[C@@]2(C)C[C@@H]1[N+]1(C)CCCCC1 [Pancuronium dibromide],-0.63
2,CN[C@@H]1[C@@H](O)[C@@H](O[C@@H]2[C@@H](O)[C@H](O[C@H]3O[C@H](CN)CC[C@H]3N)[C@@H](N)C[C@H]2N)OC[C@]1(C)O.CN[C@@H]1[C@@H](O)[C@@H](O[C@@H]2[C@@H](O)[C@H](O[C@H]3O[C@H]([C@@H](C)N)CC[C@H]3N)[C@@H](N)C[C@H]2N)OC[C@]1(C)O.CN[C@@H]1[C@@H](O)[C@@H](O[C@@H]2[C@@H](O)[C@H](O[C@H]3O[C@H]([C@@H](C)NC)CC[C@H]3N)[C@@H](N)C[C@H]2N)OC[C@]1(C)O [Gentamicin Sulfate],-0.2
3,CN(C)[C@@H]1C(=O)C(C(N)=O)=C(O)[C@@]2(O)C(=O)C3=C(O)c4c(O)ccc(Cl)c4[C@@](C)(O)[C@H]3C[C@@H]12 [Chlortetracycline HCl],0.94
4,CN(C)[C@@H]1C(=O)C(C(N)=O)=C(O)[C@@]2(O)C(=O)C3=C(O)c4c(O)cccc4[C@@](C)(O)[C@H]3[C@H](O)[C@@H]12 [Oxytetracycline Dihydrate],0.31
5,CN1c2ccccc2C(NCCCCCCC(=O)O)c2ccc(Cl)cc2S1(=O)=O (centres undefined) [Tianeptine sodium],-0.28
6,O=C(O[C@H]1C[C@H]2CC[C@@H](C1)[N+]21CCCC1)C(O)(c1ccccc1)c1ccccc1 [Trospium chloride],-0.71
7,Cc1cc(C(C#N)c2ccc(Cl)cc2)c(Cl)cc1NC(=O)c1cc(I)cc(I)c1O (centres undefined) [Closantel],-0.23
8,CN1[C@@H]2CC[C@H]1C[C@@H](OC(=O)[C@H](CO)c1ccccc1)C2 [Hyoscyamine],-0.74
9,COc1ccc2[nH]cc(CCN)c2c1 [5-Methoxytryptamine],-0.85
10,COc1ccc(C(CN(C)C)C2(O)CCCCC2)cc1 (centres undefined) [Venlafaxine HCl],-0.98
11,CC(C)=CCOc1c2occc2cc2ccc(=O)oc12 [Imperatorin],0.08
12,CC(C)(O)C(Cl)(Cl)Cl [Chlorobutanol],-0.15
13,O=c1cccc2n1C[C@@H]1CNC[C@H]2C1 [Cytisine],-0.04
14,NCCc1c[nH]c2ccc(O)cc12 [Serotonin HCl],-1.54
15,CN(C)C(=O)Oc1cccc([N+](C)(C)C)c1 [Neostigmine Bromide],0.03
16,CC[C@H]1CN2CC[C@]3(C(=O)Nc4ccccc43)[C@@H]2C[C@@H]1/C(=C\OC)C(=O)OC [Rhynchophylline],-0.08
17,Cc1cc(O)ccc1Cl [Chlorocresol],-0.85

row,Compound,z-score of subpopulation abundance
1,CC[C@@]1(O)C(=O)OCc2c1cc1n(c2=O)Cc2cc3ccccc3nc2-1 [Camptothecin],-1.03
2,C=C(C)[C@H]1Cc2c(ccc3c2O[C@@H]2COc4cc(OC)c(OC)cc4[C@@H]2C3=O)O1 [Rotenone (Barbasco)],0.51
3,C=CC[C@]1(O)CC[C@H]2[C@@H]3CCC4=CC(=O)CCC4=C3C=C[C@@]21C [Altrenogest],0.24
4,"NCC(O)c1ccc(O)cc1 (racemic) [(+,-)-Octopamine HCl]",-1.07
5,CC1(C)SC2C(N)C(=O)N2C1C(=O)O (centres undefined) [6-Aminopenicillanic acid],0.55
6,C=CN1CCCC1=O.II [Povidone iodine],1.96
7,CC[C@@H](C(N)=O)N1CCCC1=O [Levetiracetam],-0.46
8,CCN1CC2(OC(=O)c3ccccc3NC(C)=O)CCC(OC)C34C1C(CC23)C1(O)CC(OC)C2CC4C1(O)C2OC (centres undefined) [Lappaconitine],-0.16
9,Cn1cc(C2=C(c3cn(C4CCN(Cc5ccccn5)CC4)c4ccccc34)C(=O)NC2=O)c2ccccc21,-2.71
10,CN1[C@@H]2C[C@@H](OC(=O)[C@H](CO)c3ccccc3)C[C@H]1[C@@H]1O[C@@H]12 [Scopolamine HBr],-0.96
11,Nc1nc(N)nc(NC2CC2)n1 [Cyromazine],0.14
12,CN(C)C(=O)Oc1ccc[n+](C)c1 [Pyridostigmine Bromide],0.16
13,CC(=O)OCC1=C(C(=O)O)N2C(=O)C(N)C2SC1 (centres undefined) [7-Aminocephalosporanic acid],0.4
14,O=c1[nH]c2ccccc2n1CCCN1CCC(n2c(=O)[nH]c3cc(Cl)ccc32)CC1 [Domperidone],0.24
15,CCN(CC)CCOC(=O)C(O)(c1ccccc1)c1ccccc1 [Benactyzine hydrochloride],-0.16
16,O=[N+]([O-])C(Br)(CO)CO [Bronopol],-0.52
17,CC(C)N(CCC(C(N)=O)(c1ccccc1)c1ccccn1)C(C)C (centres undefined) [Disopyramide],1.28
